Inconclusive results are not listed. The source made the active and inactive calls. Calls come from the whole dose curve; as a rule, active = well fitted inhibition curve with a large enough effect; inconclusive = small, poorly fitted or top-dose-only effect; inactive = flat fitted curve, though single readings scatter.
Assays:
PC15 = experiment: qHTS profiling for inhibitors of Plasmodium falciparum proliferation (AID 504749); details: P. falciparum in erythrocytes, SYBR Green DNA, 72 h; series mostly up to 28.7 µM
Procedure, shortened: (§1)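 Parasite proliferation within erythrocytes, 72 h exposure. Endpoint: SYBR Green I fluorescence after overnight lysis at room temperature. Controls: 0.29 uM artemisinin, DMSO.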

PC26 = experiment: as above; details: P. falciparum in erythrocytes, SYBR Green DNA, 72 h; series mostly up to 28.7 µM
Procedure, shortened: as §1

PC49 = experiment: as above; details: P. falciparum in erythrocytes, SYBR Green DNA, 72 h; series mostly up to 28.7 µM
Procedure, shortened: as §1

SC27B = experiment: as above; details: P. falciparum in erythrocytes, SYBR Green DNA, 72 h; series mostly up to 28.7 µM
Procedure, shortened: as §1

TAB109 = experiment: as above; details: P. falciparum in erythrocytes, SYBR Green DNA, 72 h; series mostly up to 28.7 µM
Procedure, shortened: as §1

TAB113 = experiment: as above; details: P. falciparum in erythrocytes, SYBR Green DNA, 72 h; series mostly up to 28.7 µM
Procedure, shortened: as §1

W2 = experiment: as above; details: P. falciparum in erythrocytes, SYBR Green DNA, 72 h; series mostly up to 28.7 µM
Procedure, shortened: as §1

TAB165 = experiment: as above; details: P. falciparum in erythrocytes, SYBR Green DNA, 72 h; series mostly up to 28.7 µM
Procedure, shortened: as §1

MCC-13 = experiment: qHTS assay to identify novel small-molecules to repurpose for Merkel cell carcinoma treatment (AID 1296009); details: MCC and control cell lines, CellTiter-Glo viability, 72 h; series mostly up to 46 µM
Procedure, shortened: (§2)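 qHTS format: cells treated with library compounds in DMSO across 8 (NPC) or 11 (MIPE) concentrations. Readout after 72 hr at 37 degree celsius was CellTiter-Glo luminescence.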

MCC-26 = experiment: as above; details: MCC and control cell lines, CellTiter-Glo viability, 72 h; series mostly up to 46 µM
Procedure, shortened: as §2

MKL-1 = experiment: as above; details: MCC and control cell lines, CellTiter-Glo viability, 72 h; series mostly up to 46 µM
Procedure, shortened: as §2

MKL-2 = experiment: as above; details: MCC and control cell lines, CellTiter-Glo viability, 72 h; series mostly up to 46 µM
Procedure, shortened: as §2

Measured: Potency
Note: nearly all actives have a fitted effect of over 60% in size.

COc1cc(C(=S)N2CCOCC2)cc(OC)c1OC
inactive: PC15 | PC26 | PC49 | SC27B | TAB109 | TAB113 | W2

Nc1ccc(/C=C/c2ccc(N)cc2S(=O)(=O)O)c(S(=O)(=O)O)c1
inactive: PC15 | PC26 | PC49 | SC27B | TAB109 | TAB165 | W2

O=C1OC(c2ccc(O)cc2)(c2ccc(O)cc2)c2ccccc21
inactive: all assays above

Source: PubChem BioAssay (NCATS)
